Laboratory results reported in paper PMC7862700, “An all-to-all approach to the identification of sequence-specific readers for epigenetic DNA modifications on cytosine”.

Columns and labels:
Experiment in all cases: DAPPL (digital affinity profiling via proximity ligation, sequencing); 10 mM Tris-HCl pH 7.5, 50 mM NaCl, 1 mM DTT, 4% glycerol, room temperature, 30 min; GST-TFs on glutathione beads, 16-mer random dsDNA library, 0.1% formaldehyde crosslink after washing; high values mean tight binding
[1] = target: T1, FLI1 (Homo sapiens, UniProt Q01543 1-452); conditions: protein: recombinant; tags: N-terminal GST; dsDNA, one strand shown
T1 sequence: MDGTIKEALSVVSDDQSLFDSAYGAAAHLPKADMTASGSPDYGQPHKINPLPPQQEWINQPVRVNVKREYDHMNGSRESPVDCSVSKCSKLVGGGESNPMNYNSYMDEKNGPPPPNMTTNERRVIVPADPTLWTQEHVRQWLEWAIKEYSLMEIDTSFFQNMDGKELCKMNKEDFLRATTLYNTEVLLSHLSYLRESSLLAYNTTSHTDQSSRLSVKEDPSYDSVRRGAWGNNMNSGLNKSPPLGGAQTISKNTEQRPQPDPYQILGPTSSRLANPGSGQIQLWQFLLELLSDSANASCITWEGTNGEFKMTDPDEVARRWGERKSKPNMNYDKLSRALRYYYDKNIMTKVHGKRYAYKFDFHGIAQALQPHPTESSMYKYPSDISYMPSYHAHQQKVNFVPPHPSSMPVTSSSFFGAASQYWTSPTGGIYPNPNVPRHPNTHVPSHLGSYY
In short: (§1)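 Pools were built from human transcription factors expressed in yeast as GST fusions, captured on glutathione beads and DNA-barcoded, along with a tag-only sample. Incubation with 200 nmole of a 16-mer random double-stranded DNA library lasted 30 min at room temperature in Tris/NaCl/DTT/glycerol buffer, and was followed by washing, 0.1% formaldehyde crosslinking, proximity ligation, PCR amplification and Illumina NextSeq500 sequencing. Binding signal is the quotient of each hexamer's read frequency for a factor and its frequency for the tag-only sample.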

[2] = target: T2, ELK1 (Homo sapiens, UniProt P19419 1-428); conditions: protein: recombinant; tags: N-terminal GST; dsDNA, one strand shown
T2 sequence: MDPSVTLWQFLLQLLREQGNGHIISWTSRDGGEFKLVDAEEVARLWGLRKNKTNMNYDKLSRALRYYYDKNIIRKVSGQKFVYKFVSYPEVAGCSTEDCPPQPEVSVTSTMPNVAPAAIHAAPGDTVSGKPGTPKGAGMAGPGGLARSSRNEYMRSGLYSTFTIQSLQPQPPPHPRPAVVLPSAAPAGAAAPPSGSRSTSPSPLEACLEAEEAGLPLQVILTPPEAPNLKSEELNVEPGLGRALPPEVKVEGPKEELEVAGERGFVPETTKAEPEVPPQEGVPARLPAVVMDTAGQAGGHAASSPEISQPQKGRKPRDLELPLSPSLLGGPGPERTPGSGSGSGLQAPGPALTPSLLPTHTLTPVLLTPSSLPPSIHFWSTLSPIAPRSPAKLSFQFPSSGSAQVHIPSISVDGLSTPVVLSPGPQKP
In short: as §1

[3] = target: T3, GABPA (Homo sapiens, UniProt Q06546 1-454); conditions: protein: recombinant; tags: N-terminal GST; dsDNA, one strand shown
T3 sequence: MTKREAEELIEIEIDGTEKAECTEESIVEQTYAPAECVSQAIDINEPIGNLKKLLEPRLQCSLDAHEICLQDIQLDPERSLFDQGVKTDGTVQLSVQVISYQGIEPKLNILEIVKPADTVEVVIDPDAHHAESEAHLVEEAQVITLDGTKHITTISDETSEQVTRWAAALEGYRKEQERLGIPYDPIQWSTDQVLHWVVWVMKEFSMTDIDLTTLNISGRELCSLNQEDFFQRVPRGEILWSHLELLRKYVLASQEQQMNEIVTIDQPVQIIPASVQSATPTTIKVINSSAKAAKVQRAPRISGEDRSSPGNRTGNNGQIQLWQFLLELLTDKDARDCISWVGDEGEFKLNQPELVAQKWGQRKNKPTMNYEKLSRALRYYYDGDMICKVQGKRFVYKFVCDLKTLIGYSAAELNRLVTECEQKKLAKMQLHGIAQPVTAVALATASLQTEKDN
In short: as §1

[4] = target: T4, ERG (Homo sapiens, UniProt P11308 1-479); conditions: protein: recombinant; tags: N-terminal GST; dsDNA, one strand shown
T4 sequence: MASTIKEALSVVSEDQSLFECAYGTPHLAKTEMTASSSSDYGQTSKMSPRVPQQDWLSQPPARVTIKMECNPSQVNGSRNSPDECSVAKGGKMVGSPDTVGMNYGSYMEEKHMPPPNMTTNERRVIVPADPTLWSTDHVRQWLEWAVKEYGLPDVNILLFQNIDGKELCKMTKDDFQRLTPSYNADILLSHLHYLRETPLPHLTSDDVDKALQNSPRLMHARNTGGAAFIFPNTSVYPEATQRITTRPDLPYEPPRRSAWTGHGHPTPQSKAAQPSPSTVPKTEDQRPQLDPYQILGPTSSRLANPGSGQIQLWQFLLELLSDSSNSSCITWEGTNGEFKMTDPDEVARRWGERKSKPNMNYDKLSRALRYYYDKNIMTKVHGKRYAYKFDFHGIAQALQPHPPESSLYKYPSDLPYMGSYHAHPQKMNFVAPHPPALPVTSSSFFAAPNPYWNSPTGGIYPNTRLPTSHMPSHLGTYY
In short: as §1

[5] = target: ELF1 (Homo sapiens, UniProt P32519 1-619); conditions: protein: recombinant; tags: N-terminal GST; dsDNA, one strand shown
ELF1, sequence (P32519 whole entry): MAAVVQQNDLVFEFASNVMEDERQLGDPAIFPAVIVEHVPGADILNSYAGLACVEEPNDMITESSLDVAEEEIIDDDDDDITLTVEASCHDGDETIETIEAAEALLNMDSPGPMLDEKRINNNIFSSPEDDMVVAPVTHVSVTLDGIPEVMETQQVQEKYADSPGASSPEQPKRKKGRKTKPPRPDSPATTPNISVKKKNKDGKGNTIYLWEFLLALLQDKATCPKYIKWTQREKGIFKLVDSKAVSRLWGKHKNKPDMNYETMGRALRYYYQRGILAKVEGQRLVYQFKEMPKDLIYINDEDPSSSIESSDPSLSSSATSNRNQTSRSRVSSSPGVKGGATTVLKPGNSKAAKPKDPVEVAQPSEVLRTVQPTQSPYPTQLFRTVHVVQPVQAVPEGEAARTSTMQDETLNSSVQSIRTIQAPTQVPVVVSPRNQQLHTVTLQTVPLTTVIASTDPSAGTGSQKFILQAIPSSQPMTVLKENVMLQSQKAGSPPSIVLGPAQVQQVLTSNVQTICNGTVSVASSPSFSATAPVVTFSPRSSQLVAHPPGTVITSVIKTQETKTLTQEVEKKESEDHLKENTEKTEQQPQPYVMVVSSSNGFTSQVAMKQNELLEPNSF
In short: as §1

[6] = target: T5, EHF (Homo sapiens, UniProt Q9NZC4 1-300); conditions: protein: recombinant; tags: N-terminal GST; dsDNA, one strand shown
T5 sequence: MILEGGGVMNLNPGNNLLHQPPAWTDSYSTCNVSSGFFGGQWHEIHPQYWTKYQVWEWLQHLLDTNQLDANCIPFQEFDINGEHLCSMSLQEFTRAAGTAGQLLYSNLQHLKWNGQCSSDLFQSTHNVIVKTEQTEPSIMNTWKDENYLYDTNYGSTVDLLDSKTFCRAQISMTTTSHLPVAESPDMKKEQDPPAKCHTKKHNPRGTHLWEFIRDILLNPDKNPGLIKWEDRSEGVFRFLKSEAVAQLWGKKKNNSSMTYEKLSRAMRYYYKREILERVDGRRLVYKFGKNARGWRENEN
In short: as §1

[7] = target: SPI1 (Homo sapiens, UniProt P17947 1-270); conditions: protein: recombinant; tags: N-terminal GST; dsDNA, one strand shown
In short: as §1

[8] = target: SPIB (Homo sapiens, UniProt Q01892 1-262); conditions: protein: recombinant; tags: N-terminal GST; dsDNA, one strand shown
SPIB, sequence (Q01892 whole entry): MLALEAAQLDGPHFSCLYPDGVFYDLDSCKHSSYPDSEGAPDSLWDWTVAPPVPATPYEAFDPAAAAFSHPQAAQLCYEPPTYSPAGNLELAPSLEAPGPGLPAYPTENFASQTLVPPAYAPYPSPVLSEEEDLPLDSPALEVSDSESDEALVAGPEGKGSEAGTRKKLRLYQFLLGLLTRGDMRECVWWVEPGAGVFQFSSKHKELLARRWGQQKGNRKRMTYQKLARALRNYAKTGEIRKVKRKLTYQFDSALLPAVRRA
In short: as §1

[9] = target: T6, ELK3 (Homo sapiens, UniProt P41970 1-407); conditions: protein: recombinant; tags: N-terminal GST; dsDNA, one strand shown
T6 sequence: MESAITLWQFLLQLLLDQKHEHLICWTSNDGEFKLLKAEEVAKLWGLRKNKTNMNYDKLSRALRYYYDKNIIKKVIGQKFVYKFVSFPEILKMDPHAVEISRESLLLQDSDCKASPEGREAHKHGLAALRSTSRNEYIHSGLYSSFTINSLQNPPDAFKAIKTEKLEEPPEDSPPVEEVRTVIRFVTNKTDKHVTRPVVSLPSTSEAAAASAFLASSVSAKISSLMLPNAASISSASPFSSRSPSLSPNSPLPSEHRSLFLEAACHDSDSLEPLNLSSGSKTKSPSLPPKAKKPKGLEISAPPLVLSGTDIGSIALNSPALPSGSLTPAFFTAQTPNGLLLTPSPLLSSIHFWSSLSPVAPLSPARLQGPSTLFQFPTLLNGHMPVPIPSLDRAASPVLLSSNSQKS
In short: as §1

[10] = target: T7, FEV (Homo sapiens, UniProt Q99581 1-238); conditions: protein: recombinant; tags: N-terminal GST; dsDNA, one strand shown
T7 sequence: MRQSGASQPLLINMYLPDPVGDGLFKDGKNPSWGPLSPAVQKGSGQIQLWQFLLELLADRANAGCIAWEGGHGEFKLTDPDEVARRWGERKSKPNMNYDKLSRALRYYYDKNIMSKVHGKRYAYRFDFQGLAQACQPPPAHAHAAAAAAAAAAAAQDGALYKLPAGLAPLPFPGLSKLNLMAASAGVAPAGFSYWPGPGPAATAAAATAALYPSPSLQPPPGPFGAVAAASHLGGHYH
In short: as §1

[11] = target: ETV5 (Homo sapiens, UniProt P41161 1-510); conditions: protein: recombinant; tags: N-terminal GST; dsDNA, one strand shown
ETV5, sequence (P41161 whole entry): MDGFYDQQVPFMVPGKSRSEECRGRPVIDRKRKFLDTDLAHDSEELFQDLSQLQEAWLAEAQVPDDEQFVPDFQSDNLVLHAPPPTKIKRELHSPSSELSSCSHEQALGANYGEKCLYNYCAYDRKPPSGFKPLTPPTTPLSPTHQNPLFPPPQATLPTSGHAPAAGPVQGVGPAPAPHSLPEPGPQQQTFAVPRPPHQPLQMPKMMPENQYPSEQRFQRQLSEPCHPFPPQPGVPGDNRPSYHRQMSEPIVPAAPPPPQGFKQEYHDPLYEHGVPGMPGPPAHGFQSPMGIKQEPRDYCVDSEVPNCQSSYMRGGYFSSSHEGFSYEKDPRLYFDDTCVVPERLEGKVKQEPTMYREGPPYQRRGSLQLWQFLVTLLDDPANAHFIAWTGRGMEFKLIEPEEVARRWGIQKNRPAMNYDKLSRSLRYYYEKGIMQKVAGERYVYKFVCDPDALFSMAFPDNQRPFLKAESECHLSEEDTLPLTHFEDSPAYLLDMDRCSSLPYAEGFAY
In short: as §1

[12] = target: HSF1 (Homo sapiens, UniProt Q00613 1-529); conditions: protein: recombinant; tags: N-terminal GST; chain copies: 3; dsDNA, one strand shown
HSF1, sequence (Q00613 whole entry): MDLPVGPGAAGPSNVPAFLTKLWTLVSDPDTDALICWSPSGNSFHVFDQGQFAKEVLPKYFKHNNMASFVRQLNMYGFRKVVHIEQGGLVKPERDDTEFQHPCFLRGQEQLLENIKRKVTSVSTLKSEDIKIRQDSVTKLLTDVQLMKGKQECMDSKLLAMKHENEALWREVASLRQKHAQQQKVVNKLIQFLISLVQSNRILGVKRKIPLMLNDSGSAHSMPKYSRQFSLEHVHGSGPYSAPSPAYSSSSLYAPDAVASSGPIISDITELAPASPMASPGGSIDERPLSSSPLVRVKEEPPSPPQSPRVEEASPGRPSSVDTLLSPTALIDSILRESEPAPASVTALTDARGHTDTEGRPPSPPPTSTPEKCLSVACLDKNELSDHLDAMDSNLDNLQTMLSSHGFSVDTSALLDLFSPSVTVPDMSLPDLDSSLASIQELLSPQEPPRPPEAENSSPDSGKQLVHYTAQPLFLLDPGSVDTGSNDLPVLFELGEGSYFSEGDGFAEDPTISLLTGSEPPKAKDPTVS
In short: as §1

[13] = target: T8, SPIC (Homo sapiens, UniProt Q8N5J4 1-248); conditions: protein: recombinant; tags: N-terminal GST; dsDNA, one strand shown
T8 sequence: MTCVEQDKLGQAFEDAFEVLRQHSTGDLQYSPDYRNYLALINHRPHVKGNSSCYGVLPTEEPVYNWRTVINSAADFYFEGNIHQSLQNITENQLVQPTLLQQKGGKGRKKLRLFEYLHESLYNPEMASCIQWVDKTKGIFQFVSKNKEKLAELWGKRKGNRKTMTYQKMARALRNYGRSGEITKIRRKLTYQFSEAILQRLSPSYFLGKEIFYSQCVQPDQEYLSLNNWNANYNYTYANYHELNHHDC
In short: as §1

[14] = target: ELF4 (Homo sapiens, UniProt Q99607 1-663); conditions: protein: recombinant; tags: N-terminal GST; dsDNA, one strand shown
ELF4, sequence (Q99607 whole entry): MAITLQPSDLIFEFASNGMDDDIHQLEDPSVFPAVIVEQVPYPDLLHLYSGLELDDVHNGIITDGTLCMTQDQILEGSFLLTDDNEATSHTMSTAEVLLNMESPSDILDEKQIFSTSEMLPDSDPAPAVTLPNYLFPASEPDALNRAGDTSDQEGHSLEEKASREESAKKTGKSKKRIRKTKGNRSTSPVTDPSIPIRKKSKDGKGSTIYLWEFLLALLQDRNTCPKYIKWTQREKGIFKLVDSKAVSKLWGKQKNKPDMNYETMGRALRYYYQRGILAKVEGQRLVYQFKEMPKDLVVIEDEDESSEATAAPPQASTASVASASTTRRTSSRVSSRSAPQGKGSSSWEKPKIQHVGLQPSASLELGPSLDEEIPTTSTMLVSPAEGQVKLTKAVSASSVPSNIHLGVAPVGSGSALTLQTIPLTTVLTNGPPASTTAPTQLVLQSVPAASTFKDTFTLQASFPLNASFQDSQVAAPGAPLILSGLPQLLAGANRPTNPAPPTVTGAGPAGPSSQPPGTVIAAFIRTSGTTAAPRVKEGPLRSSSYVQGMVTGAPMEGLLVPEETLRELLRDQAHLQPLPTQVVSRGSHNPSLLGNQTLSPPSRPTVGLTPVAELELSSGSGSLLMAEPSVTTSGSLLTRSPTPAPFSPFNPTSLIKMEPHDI
In short: as §1

[15] = target: T9, ELK4 (Homo sapiens, UniProt P28324-2 1-405); conditions: protein: recombinant; tags: N-terminal GST; dsDNA, one strand shown
T9 sequence: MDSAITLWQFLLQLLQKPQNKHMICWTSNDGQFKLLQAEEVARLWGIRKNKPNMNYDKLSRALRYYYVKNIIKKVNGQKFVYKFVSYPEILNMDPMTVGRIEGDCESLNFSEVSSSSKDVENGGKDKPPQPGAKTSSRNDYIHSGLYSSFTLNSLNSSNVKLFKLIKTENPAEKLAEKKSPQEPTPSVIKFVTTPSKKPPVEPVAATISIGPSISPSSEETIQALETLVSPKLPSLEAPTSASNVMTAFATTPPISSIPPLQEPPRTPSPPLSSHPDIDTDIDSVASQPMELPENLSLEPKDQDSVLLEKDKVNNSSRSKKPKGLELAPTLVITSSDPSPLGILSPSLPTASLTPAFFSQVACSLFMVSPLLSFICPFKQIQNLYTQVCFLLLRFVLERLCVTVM
In short: as §1

[16] = target: T10, ETV2 (Homo sapiens, UniProt O00321 1-342); conditions: protein: recombinant; tags: N-terminal GST; dsDNA, one strand shown
T10 sequence: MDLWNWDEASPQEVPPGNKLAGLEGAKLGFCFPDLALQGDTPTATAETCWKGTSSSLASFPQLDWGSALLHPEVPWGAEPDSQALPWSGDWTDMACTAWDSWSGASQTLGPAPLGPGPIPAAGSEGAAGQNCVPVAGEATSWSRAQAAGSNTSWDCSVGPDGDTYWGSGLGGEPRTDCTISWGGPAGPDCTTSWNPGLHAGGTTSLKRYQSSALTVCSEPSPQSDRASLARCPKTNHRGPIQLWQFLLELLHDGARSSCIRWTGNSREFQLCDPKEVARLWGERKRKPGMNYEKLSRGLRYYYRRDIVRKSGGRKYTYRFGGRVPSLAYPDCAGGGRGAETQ
In short: as §1

[17] = target: T11, ELF3 (Homo sapiens, UniProt P78545 1-371); conditions: protein: recombinant; tags: N-terminal GST; dsDNA, one strand shown
T11 sequence: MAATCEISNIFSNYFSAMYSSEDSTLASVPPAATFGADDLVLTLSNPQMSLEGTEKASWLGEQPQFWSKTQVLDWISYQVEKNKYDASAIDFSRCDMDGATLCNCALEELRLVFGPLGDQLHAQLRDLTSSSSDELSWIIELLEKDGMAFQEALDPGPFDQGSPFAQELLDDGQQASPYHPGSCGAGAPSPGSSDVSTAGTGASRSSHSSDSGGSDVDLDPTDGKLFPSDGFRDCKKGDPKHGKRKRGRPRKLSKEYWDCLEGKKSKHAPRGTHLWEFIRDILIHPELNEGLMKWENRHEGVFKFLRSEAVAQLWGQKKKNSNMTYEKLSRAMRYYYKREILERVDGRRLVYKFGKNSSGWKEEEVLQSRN
In short: as §1

[18] = target: CRX (Homo sapiens, UniProt O43186 1-299); conditions: protein: recombinant; tags: N-terminal GST; dsDNA, one strand shown
CRX, sequence (O43186 whole entry): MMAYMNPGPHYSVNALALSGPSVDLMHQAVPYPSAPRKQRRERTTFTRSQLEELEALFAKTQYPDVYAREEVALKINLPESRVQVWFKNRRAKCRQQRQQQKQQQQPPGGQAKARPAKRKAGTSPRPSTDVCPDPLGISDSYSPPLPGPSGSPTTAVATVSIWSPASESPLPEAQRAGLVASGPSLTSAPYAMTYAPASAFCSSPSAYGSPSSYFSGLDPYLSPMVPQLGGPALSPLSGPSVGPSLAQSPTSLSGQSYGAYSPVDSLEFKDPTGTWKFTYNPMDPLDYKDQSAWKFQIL
In short: as §1

[19] = target: ETV1 (Homo sapiens, UniProt P50549 1-477); conditions: protein: recombinant; tags: N-terminal GST; dsDNA, one strand shown
ETV1, sequence (P50549 whole entry): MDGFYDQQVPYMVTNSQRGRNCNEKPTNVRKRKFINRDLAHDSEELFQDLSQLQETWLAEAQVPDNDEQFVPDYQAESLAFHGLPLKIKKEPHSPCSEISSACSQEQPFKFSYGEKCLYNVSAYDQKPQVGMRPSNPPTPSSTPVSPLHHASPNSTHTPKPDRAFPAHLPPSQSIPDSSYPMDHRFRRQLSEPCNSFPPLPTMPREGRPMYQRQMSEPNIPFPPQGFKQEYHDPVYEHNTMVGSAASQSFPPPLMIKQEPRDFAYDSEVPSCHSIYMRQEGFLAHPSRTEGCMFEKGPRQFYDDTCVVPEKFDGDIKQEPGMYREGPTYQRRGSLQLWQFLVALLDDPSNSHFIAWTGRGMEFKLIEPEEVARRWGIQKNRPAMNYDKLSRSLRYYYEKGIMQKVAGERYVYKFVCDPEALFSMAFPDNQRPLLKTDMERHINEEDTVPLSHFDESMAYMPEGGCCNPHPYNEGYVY
In short: as §1

CCCTCT
binding signal [1]: 1.31 fold enrichment (6-mer frequency, TF over GST control) | binding signal [2]: 1.43 fold enrichment (6-mer frequency, TF over GST control) | binding signal [3]: 1.37 fold enrichment (6-mer frequency, TF over GST control) | binding signal [4]: 1.25 fold enrichment (6-mer frequency, TF over GST control) | binding signal [5]: 1.28 fold enrichment (6-mer frequency, TF over GST control) | binding signal [6]: 1.3 fold enrichment (6-mer frequency, TF over GST control) | binding signal [7]: 1.28 fold enrichment (6-mer frequency, TF over GST control) | binding signal [8]: 1.56 fold enrichment (6-mer frequency, TF over GST control) | binding signal [9]: 1.51 fold enrichment (6-mer frequency, TF over GST control) | binding signal [10]: 1.35 fold enrichment (6-mer frequency, TF over GST control) | binding signal [11]: 1.33 fold enrichment (6-mer frequency, TF over GST control) | binding signal [12]: 1.29 fold enrichment (6-mer frequency, TF over GST control) | binding signal [13]: 1.14 fold enrichment (6-mer frequency, TF over GST control) | binding signal [14]: 1.46 fold enrichment (6-mer frequency, TF over GST control) | binding signal [15]: 1.6 fold enrichment (6-mer frequency, TF over GST control) | binding signal [16]: 1.32 fold enrichment (6-mer frequency, TF over GST control) | binding signal [17]: 1.34 fold enrichment (6-mer frequency, TF over GST control) | binding signal [18]: 1.36 fold enrichment (6-mer frequency, TF over GST control) | binding signal [19]: 1.25 fold enrichment (6-mer frequency, TF over GST control)
